Experimental data from PubChem BioAssay (NCATS).
Results filed as inconclusive are left out. Calls of active or inactive are those of the source. Unless noted, calls come from the whole dose curve; as a rule, active = well fitted curve in the direction sought with a large enough effect; inconclusive = small, poorly fitted or top-dose-only effect, or another doubt; inactive = no such curve, though single readings can be large; an effect the other way counts as inactive or inconclusive.

Legend:
[1] = molecular target: Cytochrome P450 3A4 (Homo sapiens) (UniProt P08684); assay: qHTS Assay for Inhibitors and Substrates of Cytochrome P450 3A4 (AID 884); note: nearly all actives have a fitted effect of over 50% in size; note: potency is the fitted concentration of half-maximal effect; for activity change, negative = inhibition: % is set by controls: 0 for no effect and ±100 for the full control effect
Chain of Cytochrome P450 3A4 (Homo sapiens) (P08684 whole entry, looked up): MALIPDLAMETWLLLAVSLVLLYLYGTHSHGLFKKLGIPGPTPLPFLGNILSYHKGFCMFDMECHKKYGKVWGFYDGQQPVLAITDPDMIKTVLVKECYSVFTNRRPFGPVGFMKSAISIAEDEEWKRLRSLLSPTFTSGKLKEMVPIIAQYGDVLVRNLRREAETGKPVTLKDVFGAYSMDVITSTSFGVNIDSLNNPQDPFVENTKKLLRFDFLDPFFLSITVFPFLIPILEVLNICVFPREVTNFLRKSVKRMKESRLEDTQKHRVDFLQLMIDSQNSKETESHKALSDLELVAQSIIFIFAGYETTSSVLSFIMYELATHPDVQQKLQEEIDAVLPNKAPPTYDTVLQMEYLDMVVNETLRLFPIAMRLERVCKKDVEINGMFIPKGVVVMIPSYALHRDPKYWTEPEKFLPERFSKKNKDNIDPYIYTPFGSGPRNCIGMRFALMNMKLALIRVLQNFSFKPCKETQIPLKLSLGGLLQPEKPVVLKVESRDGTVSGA
Summary of the method: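 20 nM human CYP3A4 with 25 uM Luciferin-PPXE (at KM) in 200 mM KPO4, preincubated 10 min with compound; NADPH regeneration started a 60 min RT reaction. Luciferin detected by luminescence, normalized to 57 uM ketoconazole as full inhibition.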

[2] = molecular target: Cytochrome P450 3A4 (Homo sapiens) (UniProt P08684); assay: qHTS Assay for Activators of Cytochrome P450 3A4 (AID 885); note: nearly all actives have a fitted effect of over 65% in size
Summary of the method: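 Steps: enzyme/substrate mix dispensed; compound added, 10 min RT; NADPH regeneration solution added, 60 min RT; luciferin detection buffer stops reaction; 20 min later luminescence measured.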

[3] = Confirmation and Secondary Assay for Modulators of Hemoglobin Beta Chain Splicing at IVS2 654 locus (AID 910);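 note: HeLa cells stably carrying EGFP split by mutant beta-globin IVS2-654 intron; % of control where 0% means no effect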
Summary of the method: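 HeLa cells stably expressing EGFP interrupted by β-globin IVS2-654 intron, seeded overnight in Opti-MEM/2% FCS, then treated 2 days at 37 °C. Restored splicing read as total peak GFP intensity per well by laser scanning cytometry (488 nm excitation, 500–520 nm emission); 500 nM antisense PNA as control.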

[4] = Confirmation and Secondary Assay for Modulators of Hemoglobin Beta Chain Splicing at IVS2 705 locus (AID 930);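 note: HeLa cells stably expressing the EGFP-705 splicing reporter; GFP fluorescence per well restored by corrected splicing of the IVS2-705 intron in EGFP; % of control where 0% means no effect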
Summary of the method: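 Assay measures total GFP intensity per well in HeLa EGFP-705 cells after 2 days with compound; mis-splicing normally truncates EGFP, so fluorescence indicates corrected splicing.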

[5] = qHTS Assay for Lipid Storage Modulators (AID 1519; calls by dose curve; note: potency is the fitted concentration of half-maximal effect; for activity change, negative = inhibition: % is set by controls: 0 for no effect and ±100 for the full control effect); settings: Drosophila S3 cells, BODIPY lipid droplet/cell ratio, laser cytometry, cells loaded with oleic acid; for activity change, negative = inhibition: at 57.5 µM (top of the series)
Summary of the method: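 Cells seeded at 5,000 per well were treated with compounds over a concentration series and loaded with oleic acid (400 uM, as added). Lipid droplet fluorescence (488 nm excitation, 500-530 nm channel) was read by laser-scanning cytometry and normalized to 20 uM Triacsin C.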

[6] = measured here: cell count channel max response
[7] = measured here: lipid channel max response

CC(=O)OC1C[C@@]2(C)C(c3ccoc3)C[C@H]3O[C@@]32[C@@]2(C)C(=O)C(O)=C3C(C)(C)C(=O)C=C[C@]3(C)C12 (some centres undefined)
Potency [1]: 398 nM (active) | Potency [2]: inactive | Potency [3]: inactive | Potency [4]: inactive | Potency [5]: 15800 nM (active) | max response [5, 6]: -2.69% | max response [5, 7]: -67.6%

C=C(C)C1CNC(C(=O)O)C1CC(=O)O (centres undefined)
Potency [1]: inactive | Potency [3]: inactive | Potency [4]: inactive | activity change, negative = inhibition [5]: 6.75% (inactive) | max response [5, 6]: 5.93% | max response [5, 7]: 13%

CCC(CO)NC(=O)C1C=C2c3cccc4[nH]cc(c34)CC2N(C)C1 (centres undefined)
Potency [4]: inactive | activity change, negative = inhibition [5]: 10.6% (inactive) | max response [5, 6]: 3.07% | max response [5, 7]: 18.5%

COc1cc(OC)c2c(c1)OC(c1ccc(OC)c(OC)c1)C(O)C2 (centres undefined)
Potency [1]: inactive | Potency [3]: inactive | Potency [4]: inactive | activity change, negative = inhibition [5]: 10.8% (inactive) | max response [5, 6]: 10.1% | max response [5, 7]: 29.4%

O=C(CC[N+](=O)[O-])OCC1OC(O)C(OC(=O)CC[N+](=O)[O-])[C@@H](OC(=O)CC[N+](=O)[O-])C1OC(=O)CC[N+](=O)[O-] (some centres undefined)
Potency [1]: inactive | Potency [3]: inactive | Potency [4]: inactive | activity change, negative = inhibition [5]: 3.27% (inactive) | max response [5, 6]: 13% | max response [5, 7]: 17.5%

COc1cc2c(cc1O)CCNC2C (centres undefined)
Potency [1]: inactive | Potency [4]: inactive | activity change, negative = inhibition [5]: 6.98% (inactive) | max response [5, 6]: 8.33% | max response [5, 7]: 17.5%

COc1cc2c(cc1OC)[C@@H]1C(=O)c3ccc4oc(C(C)C)cc4c3OC1CO2 (some centres undefined)
Potency [3]: inactive | Potency [4]: inactive | Potency [5]: 2510 nM (active) | max response [5, 6]: -28.2% | max response [5, 7]: -80.9%
